From PubChem BioAssay AID1159580 (chemical genetic matrix, 2015)
Hit rate of the full screen: of about 5,500 compounds, about 2,000 (36%) were called active. Not shown: some 18% with an inconclusive outcome. Cut-off read from the data, not from the text of the source: active = normalized growth mostly below about 0.91 (no sharp cut-off); inconclusive = no clear call, values can overlap the other calls; inactive = mostly above about 0.92. The list shows a part of the results.

Experiment: chemical genetic growth profiling, strain panel (AID 1159580);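 note: tested at 20 µM; growth read once vehicle control cultures reached saturation at 30 °C; 1 = growth at the plate median or of vehicle wells; lower values mean less growth of the strain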
Settings: growth OD
[1] = S. cerevisiae deletion strains, locus YAL013W, strain DEP1, stronger effect = lower value
[2] = S. cerevisiae deletion strains, locus YBR229C, strain ROT2, stronger effect = lower value
[3] = S. cerevisiae deletion strains, locus YDL101C, strain DUN1, stronger effect = lower value
[4] = S. cerevisiae deletion strains, locus YDR150W, strain NUM1, stronger effect = lower value
[5] = S. cerevisiae deletion strains, locus YEL061C, strain CIN8, stronger effect = lower value
[6] = S. cerevisiae deletion strains, locus YGR078C, strain PAC10, stronger effect = lower value
[7] = S. cerevisiae deletion strains, locus YHR030C, strain SLT2, stronger effect = lower value
[8] = S. cerevisiae deletion strains, locus YHR087W, strain rtc3, stronger effect = lower value
[9] = S. cerevisiae deletion strains, locus YJR043C, strain POL32, stronger effect = lower value
[10] = S. cerevisiae deletion strains, locus YJR075W, strain HOC1, stronger effect = lower value
[11] = S. cerevisiae deletion strains, locus YKL190W, strain CNB1, stronger effect = lower value
[12] = S. cerevisiae deletion strains, locus YLR039C, strain RIC1, stronger effect = lower value
[13] = S. cerevisiae deletion strains, locus YLR058C, strain SHM2 (second series), stronger effect = lower value
[14] = S. cerevisiae deletion strains, locus YLR085C, strain ARP6, stronger effect = lower value
[15] = S. cerevisiae deletion strains, locus YLR262C, strain YPT6, stronger effect = lower value
[16] = S. cerevisiae deletion strains, locus YML094W, strain GIM5, stronger effect = lower value
[17] = S. cerevisiae deletion strains, locus YMR219W, strain ESC1, stronger effect = lower value
[18] = S. cerevisiae deletion strains, locus YMR263W, strain SAP30, stronger effect = lower value
[19] = S. cerevisiae deletion strains, locus YMR307W, strain GAS1, stronger effect = lower value
[20] = S. cerevisiae deletion strains, locus YNL153C, strain GIM3, stronger effect = lower value
[21] = S. cerevisiae deletion strains, locus YNL298W, strain CLA4 (second series), stronger effect = lower value
[22] = S. cerevisiae deletion strains, locus YNL322C, strain KRE1, stronger effect = lower value
[23] = S. cerevisiae deletion strains, locus YNR030W, strain Alg12, stronger effect = lower value
[24] = S. cerevisiae deletion strains, locus YPL055C, strain LGE1, stronger effect = lower value
[25] = S. cerevisiae deletion strains, locus YPL241C, strain CIN2, stronger effect = lower value
[26] = S. cerevisiae deletion strains, locus YPR135W, strain CTF4, stronger effect = lower value
[27] = S. cerevisiae strains, strain wild type, stronger effect = lower value
[28] = S. cerevisiae deletion strains, locus YCL061C, strain MRC1, stronger effect = lower value
[29] = S. cerevisiae deletion strains, locus YNL128W, strain TEP1, stronger effect = lower value

Measured: normalized growth

N#CCC(=O)N(Cc1ccccc1F)C(=O)NC1CCCCC1
inactive: [1] 0.993 | [2] 1.01 | [3] 0.994 | S. cerevisiae deletion strains, locus YDL134C, strain PPH21, stronger effect = lower value 0.98 | [4] 0.997 | [5] 1 | [6] 0.994 | S. cerevisiae deletion strains, locus YGR229C, strain SMI1, stronger effect = lower value 0.987 | [7] 0.957 | [8] 0.974 | [9] 0.994 | [10] 0.963 | [11] 1 | [12] 0.915 | [13] 1 | [14] 0.989 | [15] 0.935 | [16] 0.996 | [17] 0.998 | [18] 1 | [19] 0.913 | [20] 0.988 | [21] 1.01 | [22] 1.01 | [23] 0.986 | [24] 1.01 | [25] 0.994 | [26] 0.866 | [27] 0.997

COC(=O)c1cccc([N+](=O)[O-])c1-c1c(C(=O)OC)cccc1[N+](=O)[O-]
inactive: [1] 0.995 | [2] 1.01 | [28] 1.03 | [3] 1.03 | [4] 1.02 | [5] 0.983 | [6] 1.03 | [7] 1.06 | [8] 0.997 | [9] 1.01 | [10] 0.981 | [12] 0.994 | [13] 0.999 | [14] 1.03 | [15] 0.97 | [16] 0.988 | [17] 0.99 | [18] 1.03 | [19] 0.971 | [29] 0.999 | [20] 1.03 | [21] 1.02 | [22] 1 | [23] 1.03 | S. cerevisiae deletion strains, locus YOL006C, strain TOP1, stronger effect = lower value 1.08 | [24] 0.974 | [25] 1 | [26] 1.06 | [27] 1.02

O=C(O)c1cccc([N+](=O)[O-])c1C(=O)Nc1ccc(F)cc1
inactive: [1] 1.01 | [2] 0.996 | [28] 1.01 | [3] 1.01 | [4] 1.03 | [5] 0.98 | [6] 1.01 | [7] 1.1 | [8] 0.965 | [9] 1 | [10] 1.01 | [11] 0.986 | [13] 0.991 | [14] 1 | [16] 1.01 | [17] 0.998 | [18] 0.996 | [19] 0.932 | [29] 0.984 | [20] 1.01 | [21] 0.97 | [22] 1.02 | [23] 0.996 | [24] 0.979 | [25] 1.04 | [26] 1.04
active: [12] 1.22 [resistant] | [15] 1.19 [resistant]
